Data published in PubChem BioAssay AID894 (National Center for Advancing Translational Sciences (NCATS), 2007).
In all, about 150,000 compounds went through this assay and about 6,500 (4.3%) were called active. About 12% were inconclusive and are not listed. The call rests on the fitted dose curve; in most records, active means well fitted inhibition curve with a large enough effect (not every such curve was filed as active); inconclusive means small, poorly fitted or top-dose-only effect, or another doubt; inactive means no such curve, though single readings can be large or run the other way. This excerpt belongs to a sample that is enriched for actives.

Molecular target: 15-hydroxyprostaglandin dehydrogenase [NAD(+)] (Homo sapiens) (UniProt P15428)
Assay: qHTS Assay for Inhibitors of HPGD (15-Hydroxyprostaglandin Dehydrogenase)
Conditions: purified HPGD, NADH fluorescence kinetic, PGE2 substrate; activity change, negative = inhibition: active compounds read low
Text: Human 15-Hydroxyprostaglandin dehydrogenase (HPGD) catalyzes the inactivation of prostaglandin E2, and plays a major role in cancer biology by antagonizing the oncogenic potential of cyclooxygenase type 2 (COX2). Assays are available, based on absorbance/fluorescence increase of NADH with the substrate 15-OH prostaglandin E2. References 1. Myung SJ, Rerko RM, Yan M, Platzer P, Guda K, Dotson A, Lawrence E, Dannenberg AJ, Lovgren AK, Luo G, Pretlow TP, Newman RA, Willis J, Dawson D, Markowitz SD. 15-Hydroxyprostaglandin dehydrogenase is an in vivo suppressor of colon tumorigenesis. […] 2. Yan M, Rerko RM, Platzer P, Dawson D, Willis J, Tong M, Lawrence E, Lutterbaugh J, Lu S, Willson JK, Luo G, Hensold J, Tai HH, Wilson K, Markowitz SD. 15-Hydroxyprostaglandin dehydrogenase, a COX-2 oncogene antagonist, is a TGF-beta-induced suppressor of human gastrointestinal cancers. Proc Natl Acad Sci U S A. 2004 Dec 14;101(50):17468-73. 3. Yang L, Amann JM, Kikuchi T, Porta R, Guix M, Gonzalez A, Park KH, Billheimer D, Arteaga CL, Tai HH, Dubois R, Carbone DP, Johnson DH. Inhibition of Epidermal Growth Factor Receptor Signaling Elevates 15-Hydroxyprostaglandin Dehydrogenase in Non-Small-Cell Lung Cancer. Cancer Res. 2007 Jun 15;67(12):5587-5593. Inhibition of HPGD activity was screened by utilizing prostaglandin as an electron donor and NAD+ as an electron acceptor/cofactor. An increase in the fluorescence intensity due to conversion of NAD+ to NADH was used to measure the enzyme activity. NIH Chemical Genomics Center [NCGC] Structural Genomics Consortium [SGC]
Buffer: 50 mM Tris-HCl, 0.01% Tween 20, pH 8. Enzyme Buffer: 50 mM Tris-HCl, 0.5 mM NAD+ and 0.01% Tween 20, pH 8. Reagents/Controls: Buffer in columns 3 and 4 as negative control (no enzyme). Substrate/cofactor solution: 1 mM NAD+ and 30 uM prostaglandin (Sigma, prostaglandin E2, # P5640) final concentrations dispensed throughout the plate. Enzyme: 20 nM HPGD final concentration in columns 1, 2, 5-48. Column 1 and 2 is neutral (100% activity). A titration of control inhibitor GW5074 (G6416 Sigma-Aldrich, St. Louis, MO) top concentration 10 mM in DMSO, then 1:2 dilution for a total of 16 concentrations in duplicate) was pin-transferred into column 2. Assay Steps: Three uL of enzyme were dispensed to 1536-well Greiner black solid bottom plates. Compounds and control inhibitor (23 nL) were transferred via Kalypsys PinTool. The plates were incubated for 15 min at room temperature, and then 1 uL of substrate/cofactor solution was added to start the reaction. The plates were immediately transferred to and read 5 times every 30 seconds on ViewLux High-throughput CCD imager (Perkin-Elmer) using 360 nm excitation and 450 nm emission fluorescence protocol. The fluorescence intensity difference between the last and the first time points was used to compute reaction progress.
On the % scale 0 is the no-effect control and ±100 the full control effect; potency means the concentration at half of the fitted maximal effect.

15-hydroxyprostaglandin dehydrogenase [NAD(+)] (Homo sapiens), sequence (P15428 whole entry, looked up): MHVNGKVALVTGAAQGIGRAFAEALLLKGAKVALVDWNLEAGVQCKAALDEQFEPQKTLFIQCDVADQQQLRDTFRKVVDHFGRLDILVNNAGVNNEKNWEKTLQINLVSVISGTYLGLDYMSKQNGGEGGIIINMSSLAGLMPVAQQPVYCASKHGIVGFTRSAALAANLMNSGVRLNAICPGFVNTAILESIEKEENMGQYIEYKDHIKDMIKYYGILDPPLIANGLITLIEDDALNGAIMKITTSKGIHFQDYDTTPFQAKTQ

Potency, active:
Cc1cc(Br)ccc1SCC(=O)OCC(=O)NCc1ccc2c(c1)OCO2 25.1 µM, Cn1c(-c2sc3cc(C(F)(F)F)cnc3c2-c2ccccc2)n[nH]c1=S 31.6 µM, CCCCC(=O)Nc1ccc2c(c1)OCCO2 25.1 µM, Cc1ccc(C(=O)CSc2nc3ccccc3c(=O)n2N)o1 25.1 µM, CCSc1ccccc1C(=O)NCc1ccc(OC)cc1 2.51 µM, Cn1c(=O)[nH]c(=O)c2c1nc(Br)n2CCCCSc1nc2ccccc2o1 25.1 µM, O=C(c1ccc2c(c1)OCO2)N1CCOCC1 14.1 µM, CC(CCc1ccccc1)NC(=O)c1ccc(Br)o1 (stereo unspecified) 15.8 µM, CCOC(=O)c1cc2n(c1N)-c1ccccc1C2=O 31.6 µM, CCn1c(Cc2cccs2)nnc1SCC(=O)c1ccc(C)cc1 15.8 µM, CCn1cc(/C=C2/SC(=S)NC2=O)c(C)n1 17.8 µM, CCOC(=O)c1sc(NC(=O)CSc2nc(C)cc(C(F)(F)F)n2)c(C#N)c1C 3.55 µM, CCOC(=O)CSc1nc2c(sc(=S)n2CCc2ccccc2)c(=O)n1Cc1ccco1 20 µM

Activity change, negative = inhibition, inactive:
Cc1ccc2c(CSc3nncs3)cc(=O)oc2c1 -18.3%, COC(=O)C1=C(C)N(C)C(=S)NC1c1ccccc1 (stereo unspecified) -10.8%, CNC(=O)CN1C(=O)c2ccccc2S1(=O)=O 0.566%, CCCC(NC(=O)c1ccco1)c1nc2ccccc2[nH]1 (stereo unspecified) -3.61%, Cc1ccccc1-n1c(C)cc(/C=N/NC(=O)c2ccc(CN3CCOCC3)cc2)c1C -16.5%, Cc1cc(N2CCOCC2)nc(-c2ccc(Br)cc2)n1 -7.33%, COCCCN(C(=S)Nc1c(C)cc(C)cc1C)C(C)c1ccncc1 (stereo unspecified) -0.352%, Cc1ccc(CN2CCN(/N=C/c3cccnc3)CC2)c(C)c1 -0.74%, CC(C)(C)C(=O)N1CCC[C@@]1(CO)C(=O)O -2.24%, CC(C)CNC(=O)c1cc(-c2ccc(Br)cc2)on1 -23.1%, O=C(CCN1C(=O)c2ccccc2C1=O)C1=NN[C@@H]2C(=O)N(c3ccc(F)cc3)C(=O)[C@H]12 -16.3%, O=[N+]([O-])c1cc(S(=O)(=O)N2CCCC2)ccc1NN=C1CCCC1 -4.68%, CCCCS(=O)(=O)N1C2=NC(C(=O)OC)=C(C(=O)OC)[C@@H]3N(Cc4ccccc4)c4ccccc4[C@]23C[C@H]1C(=O)OC -6.02%, Cc1nn(C)cc1/C=C1\CCC/C(=C\c2cn(C)nc2C)C1=O -27.5%, CCOC(=O)c1cnc(SCC(=O)Nc2cccc(OC)c2)nc1N -14.8%, Cc1ccc(S(=O)(=O)N(C)CC(=O)N2CCc3ccccc32)cc1 -3.12%, O=C(Cc1cc(=O)[nH][nH]1)N/N=C/c1ccccc1[N+](=O)[O-] -14.9%, COc1ccc(S(=O)(=O)N2CCCCC2)cc1Br -1.54%, Cn1cnc(C(F)(F)F)c1-c1ccc([N+](=O)[O-])cc1 -0.963%, O=C(NC(=S)Nc1cc(C(F)(F)F)ccc1N1CCOCC1)c1ccc(-c2cccc(Cl)c2)o1 -5.6%, CCc1ccc(NC(=O)c2ccc(Cn3cc([N+](=O)[O-])cn3)cc2)cc1 -0.318%, COc1ccc(/C=C(/NC(=O)c2ccc(C)cc2)c2nc3ccccc3[nH]2)cc1OC -24.1%, O=S(=O)(NCC1CCCO1)c1cnc(Cl)c(Cl)c1 (stereo unspecified) -16.1%, Cc1cc(NC(=O)Nc2ccccc2)n(-c2ccccc2)n1 -0.703%, CCNc1nc(-c2cc3ccccc3o2)cs1 -4.63%, CC1(C)CC(CCC(=O)Nc2ccccc2Cl)C(=O)O1 (stereo unspecified) -12.3%, O=C(CSCC(=O)Nc1cccc([N+](=O)[O-])c1)Nc1ccccc1 -9.37%, COc1ccc(Cn2c(-c3ccc(Cl)cc3)c[n+]3ccccc23)cc1 1.07%, CCOC(=O)c1sc(NC(=O)CSc2nnc(-c3ccco3)o2)c(C(=O)OCC)c1C -18.6%, CCCNC(=O)NC(=O)COC(=O)CC(NC(N)=O)c1ccc(Cl)cc1 (stereo unspecified) -4.57%, Cc1ccc(C(=O)c2c(NC(=O)c3ccncc3)sc3c2CCCC3)cc1 -22.2%, COc1cc(CN2CC(C)CC(C)C2)cc([N+](=O)[O-])c1O (stereo unspecified) -17.1%, CCN(CC)C(=O)CSc1nc2ccccc2o1 -23.4%, CCN(CC)CCNCc1ccc(OCc2ccc(Cl)nc2)c(OC)c1 -2.75%, CCOC(=O)c1csc(NC(=O)Nc2cccc(OC)c2)n1 -6.02%, CCCc1cc(-c2n[nH]c(=S)n2CC)c2ccccc2n1 -28.5%, CC(C)OCCCNC(=O)c1cc(Sc2ccc(F)cc2)nc2ccccc12 -12.9%, CCCCOC(=O)c1ccc(NC(c2ccc(C)cc2)P(=O)(OC)OC)cc1 (stereo unspecified) -21.8%, Fc1ccc2nc(N3CCCCC3)sc2c1 -12.2%, COc1ccc(S(=O)(=O)NC(C)C(=O)Nc2cccc([N+](=O)[O-])c2)cc1 (stereo unspecified) -10.4%, CCCCC1S/C(=N/N=C/c2cccs2)NC1=O (stereo unspecified) -7.59%, COc1ccc(CCNC(=O)c2ccco2)cc1 -3.27%, COc1ccc(/C=N/NC(=O)c2ccc(Cl)cc2)cc1COC(C)=O -5.1%, CNC(=S)N1CCN(c2ccccn2)CC1 -14%, CCC(CC)NC(=O)/C=C/c1cccc([N+](=O)[O-])c1 -13.1%, COc1ccc(N2CCN(c3ccc([N+](=O)[O-])cc3Cl)CC2)cc1 -1.48%, CC(Oc1ccccc1F)C(=O)NN (stereo unspecified) -6.91%, O=C(Nc1nc2cc3c(cc2s1)OCCO3)c1cccc(S(=O)(=O)N2CCOCC2)c1 -10.8%
